{"source": "PubChem BioAssay (EPA / NIEHS)", "key": {"[1]": {"system": "SRY-box transcription factor 17 (SOX17) Protein Expression, Deisenroth Lab, SOX17 (gene 64321)", "test": "CCTE_Deisenroth_DEVTOX-GLR_legacy_Sox17: (Legacy) CCTE's DevTox GLR-Endo Assay Evaluation of SRY-box transcription factor 17 (SOX17) Protein Expression, Deisenroth Lab (AID 2284341; active = hit-call score of the fitted dose curve at least 0.9, where 1 is the maximum; inactive = score below 0.9)", "conditions": "actives raise or lower the signal", "in_short": "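RUES2-GLR human pluripotent cells, seeded 24 h, then differentiated 48 h in defined media with two chemical exposures 24 h apart (1 nM - 200 uM, 10 points). Sox17+ fraction from high-content fluorescence imaging; bidirectional fit versus 0.2% DMSO.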"}, "[2]": {"system": "SRY-box transcription factor 2 (SOX2) Protein Expression, Deisenroth Lab, SOX2 (gene 6657)", "test": "CCTE_Deisenroth_DEVTOX-GLR_legacy_Sox2: (Legacy) CCTE's DevTox GLR-Endo Assay Evaluation of SRY-box transcription factor 2 (SOX2) Protein Expression, Deisenroth Lab (AID 2284346; active = hit-call score of the fitted dose curve at least 0.9, where 1 is the maximum; inactive = score below 0.9)", "in_short": "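Read-out: fraction of Sox2+ cells by high-content fluorescence imaging of fixed RUES2-GLR cells after 48 h differentiation with two 24 h-spaced exposures. Positivity cutoff 5x BMAD above endoderm control median; 0.2% DMSO median subtracted.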"}, "[3]": {"system": "SRY-box transcription factor 2 (SOX2) Protein Expression, Deisenroth Lab, SOX2 (gene 6657)", "test": "CCTE_Deisenroth_DEVTOX-GLR_Endo_SOX2: CCTE's DevTox GLR-Endo Assay Evaluation of SRY-box transcription factor 2 (SOX2) Protein Expression, Deisenroth Lab (AID 2284412)", "in_short": "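Endpoint is percent SOX2-positive cells (SOX2+ count/total cells) minus 0.2% DMSO control, from high-content imaging of fixed, nuclear-stained RUES2-GLR cells. Dosing twice at 24 h intervals over 48 h differentiation, 1 nM–200 uM in 10 points.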"}, "[4]": {"system": "SRY-box transcription factor 17 (SOX17) Protein Expression, Deisenroth Lab, SOX17 (gene 64321)", "test": "CCTE_Deisenroth_DEVTOX-GLR_Endo_SOX17: CCTE's DevTox GLR-Endo Assay Evaluation of SRY-box transcription factor 17 (SOX17) Protein Expression, Deisenroth Lab (AID 2284413; active = hit-call score of the fitted dose curve at least 0.9, where 1 is the maximum; inactive = score below 0.9)", "experimental": "CCTE_Deisenroth_DEVTOX-GLR_Endo assay is a cell-based, multiplex-readout assay that uses RUES2-GLR, a human pluripotent cell line, with measurements taken at 48 hours after chemical dosing in a 384-well microplateCCTE_Deisenroth_DEVTOX-GLR_Endo_SOX17 is 1 of 4 assay components calculated from the CCTE_Deisenroth_DEVTOX-GLR_Endo assay and it measures the percentage of cells in an endoderm state. Using a type of inducible fluorescent protein reporter, gain-of-signal activity can be used to understand changes in gene expression with fluorescent microscopy. The percentage of SOX17+ cells are determined by calculating the number of SOX17+ cells divided by the cell count. To generalize the intended target to other relatable targets, this assay component is annotated to the transcription factor intended target family, where the subfamily is SRY-related HMG-box.Data from the assay component CCTE_Deisenroth_DEVTOX-GLR_Endo_SOX17 was analyzed as 1 assay endpoint. The endpoint is the percent change in SOX17+ cell population relative to the 0.2% DMSO control in the CCTE_Deisenroth_DEVTOX-GLR_Endo assay. This assay endpoint can be referred to as a primary readout since this assay has produced multiple assay endpoints where this one serves as a measure of endoderm differentiation.\nAll assay protocols are aligned to the DevTox GLR-Endo assay workflow. Cells are seeded into 384-well microplates for 24 hours prior to initiating differentiation in defined media for a total duration of 48 hours. A total of two chemical exposures are administered in 24-hour intervals during the 48-hour differentiation period. At the assay termination point, cells are fixed and stained with a fluorescent dye demarcating the nucleus. High-content imaging is used to acquire brightfield and fluorescent channel images across 5 fields per well. Cell identification and mean biomarker fluorescence intensities are calculated with image analysis software to determine the total cell counts for viability assessment and the biomarker expression frequency for each lineage-dependent assay. A typical experimental design tests a 10-point concentration series (1 nM - 200 uM) for 28 compounds in single technical replicate. Assay plate controls include non-differentiated pluripotent cells (baseline control), lineage-specific differentiated cells (differentiation control), and DMSO solvent exposed differentiated cells (solvent control). Experiments typically comprise a minimum of four experimental replicates (n=4)."}, "[5]": {"test": "VALA_TUBHUV_Agonist_TubuleLength: VALA Sciences human Umbilical Vein Endothelial Tubule Formation (TUBHUV) Agonism Assay (AID 2284337)", "in_short": "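Tubule length quantified by CD31 immunofluorescence imaging after fixation. HUVEC-HDF co-cultures (1:3) pre-grown 3 days with 10 ng/ml VEGF, then dosed 3 days in VEGF medium; 0.1 % DMSO vehicle baseline.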"}, "[6]": {"test": "VALA_TUBIPS_Agonist_CellCount: Viability Assessment in the VALA Sciences human iPS-derived Endothelial Tubule Formation (TUBIPS) Agonism Assay (AID 2284338)", "experimental": "VALA_TUBIPS_Agonist is a cell-based, multiplexed assay that uses human iPS-derived endothelial cells (iPSC). Measurements were taken 72 hours after chemical dosing in a 96-well plate.VALA_TUBIPS_Agonist_CellCount is the one of two assay components measured from the VALA_TUBIPS_Agonist assay. It is designed to make measurements of viability, a form of viability reporter, as detected with fluorescence intensity signals by HCS Fluorescent Imaging technology. Data from the assay component VALA_TUBIPS_Agonist_CellCount was analyzed at the endpoint, VALA_TUBIPS_Agonist_CellCount, in the positive analysis fitting direction relative to DMSO as the negative control and baseline of activity. Using a type of viability reporter, loss-of-signal activity can be used to understand viability. To generalize the intended target to other relatable targets, this assay endpoint is annotated to the cell cycle intended target family, where the subfamily is cell count.\nThis HUVEC-HDF assay was designed to detect chemical suppression of tubulogenesis, i.e. antagonism. To measure tubulogenesis antagonism, HUVEC cells were co-cultured with HDF cells at a 1:3 ratio for 3-days in 10 ng/ml VEGF (i.e., favorable conditions with growth factors), then changed to assay medium containing 10 ng/ml VEGF and ToxCast compounds for an additional 3-day period. […]"}, "[7]": {"test": "CCTE_Mundy_HCI_iCellGluta_NOG_NeuronCount: CCTE's Neurite Outgrowth Assay in iCellGluta cells for Neuron Count, Mundy Lab (AID 2284340);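 also: cells fixed about 48 h after compound addition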", "in_short": "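Neuron count read by automated high-content imaging of Hoechst 33342 and betaIII-tubulin/Alexa Fluor-488 labelling in human iPSC glutamatergic neurons. Activity fitted relative to DMSO.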"}, "[8]": {"test": "CCTE_Mundy_HCI_iCellGluta_NOG_NeuriteCount: CCTE's Neurite Outgrowth Assay in iCellGluta cells for Neurite Count, Mundy Lab (AID 2284342);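 also: chemical exposure about 48 hours starting 2 hours after plating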"}, "SERPINA7 (gene 6906)": {"system": "SERPINA7 (gene 6906)", "test": "CCTE_GLTED_hTBG: CCTE's human Thyroxine-binding Globulin (TBG) Inhibition Assay, Great Lakes Toxicology and Ecology Division (GLTED) Lab (AID 2284343)", "in_short": "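Cell-free displacement of the fluorescent probe ANSA from human thyroxine-binding globulin after 2 h exposure. Read-out at ex 380/em 475 nm; DMSO baseline.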"}, "[9]": {"test": "VALA_MIGHUV1_ScratchOnly_WoundArea: VALA Sciences human Umbilical Vein Endothelial Cell Migration (MIGHUV) Assay, Area of Scratch Wound Inhibited Recovery (AID 2284336)", "in_short": "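Wound area remaining after 24 h recovery imaged by Hoechst nuclear fluorescence in scratched HUVEC cultures, chemicals added within 30 min of scratching across a 6-point series. Gain of signal fitted against 0.1% DMSO; cytochalasin D positive control.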"}}, "note": "Where “and” joins values, the source holds several entries; their conditions need not be identical. Equal entries are not always repeated. Inconclusive results are not listed. Calls of active or inactive are those of the source. The calls were made as follows, unless noted: active = hit-call score of the fitted dose curve at least 0.9, where 1 is the maximum; inconclusive = response in the unintended direction; inactive = score below 0.9.", "data": [{"smiles": "Cn1c(=O)c2c(ncn2C)n(C)c1=O", "values": [{"measurement": "outcome", "setting": "[1]", "value": "inactive"}, {"measurement": "outcome", "setting": "[2]", "value": "inactive"}, {"measurement": "AC50", "setting": "[3]", "value": "33.8 µM (active)"}, {"measurement": "outcome", "setting": "[4]", "value": "inactive"}]}, {"smiles": "O=P(OC(CCl)CCl)(OC(CCl)CCl)OC(CCl)CCl", "values": [{"measurement": "outcome", "setting": "[5]", "value": "inactive"}, {"measurement": "outcome", "setting": "[6]", "value": "inactive"}, {"measurement": "outcome", "setting": "[7]", "value": "inactive"}, {"measurement": "outcome", "setting": "[8]", "value": "inactive"}, {"measurement": "AC50", "setting": "SERPINA7 (gene 6906)", "value": "3.27 µM (active)"}]}, {"smiles": "CC[C@H]1OC(=O)[C@H](C)[C@@H](O[C@H]2C[C@@](C)(OC)[C@@H](O)[C@H](C)O2)[C@H](C)[C@@H](O[C@@H]2O[C@H](C)C[C@H](N(C)C)[C@H]2O)[C@](C)(O)C[C@@H](C)C(=O)[C@H](C)[C@@H](O)[C@]1(C)O", "values": [{"measurement": "outcome", "setting": "[7]", "value": "inactive"}, {"measurement": "outcome", "setting": "[8]", "value": "inactive"}]}, {"smiles": "CC(C)c1cccc(C(C)C)c1N1C(=O)c2ccc(O)cc2C1=O", "values": [{"measurement": "AC50", "setting": "[9]", "value": "5.98 µM (active) and 22.1 µM (active)"}, {"measurement": "AC50", "setting": "[5]", "value": "85 µM (active) and 7.58 µM (active)"}, {"measurement": "AC50", "setting": "[6]", "value": "80.2 µM (active)"}]}, {"smiles": "C[C@](N)(Cc1ccc(O)c(O)c1)C(=O)O", "values": [{"measurement": "outcome", "setting": "[1]", "value": "inactive"}, {"measurement": "outcome", "setting": "[2]", "value": "inactive"}, {"measurement": "outcome", "setting": "[3]", "value": "inactive"}, {"measurement": "outcome", "setting": "[4]", "value": "inactive"}]}, {"smiles": "CC[C@H](C)C(=O)O[C@H]1C[C@@H](C)C=C2C=C[C@H](C)[C@H](CC[C@@H]3C[C@@H](O)CC(=O)O3)[C@H]21", "values": [{"measurement": "AC50", "setting": "[1]", "value": "7.97 µM (active)"}, {"measurement": "AC50", "setting": "[2]", "value": "41.7 µM (active)"}, {"measurement": "AC50", "setting": "[3]", "value": "62.1 µM (active)"}, {"measurement": "AC50", "setting": "[4]", "value": "6.57 µM (active)"}]}, {"smiles": "Nc1ccc(Nc2ccccc2)cc1", "values": [{"measurement": "AC50", "setting": "SERPINA7 (gene 6906)", "value": "50 µM (active)"}]}, {"smiles": "O=C(O)c1cc(N=Nc2ccc(S(=O)(=O)Nc3ccccn3)cc2)ccc1O", "values": [{"measurement": "outcome", "setting": "[1]", "value": "inactive"}, {"measurement": "AC50", "setting": "SERPINA7 (gene 6906)", "value": "15.9 µM (active)"}, {"measurement": "outcome", "setting": "[2]", "value": "inactive"}, {"measurement": "outcome", "setting": "[4]", "value": "inactive"}]}, {"smiles": "Nc1nc2ncc(CNc3ccc(C(=O)N[C@@H](CCC(=O)O)C(=O)O)cc3)nc2c(=O)[nH]1", "values": [{"measurement": "outcome", "setting": "[1]", "value": "inactive"}, {"measurement": "outcome", "setting": "[2]", "value": "inactive"}, {"measurement": "outcome", "setting": "[3]", "value": "inactive"}, {"measurement": "outcome", "setting": "[4]", "value": "inactive"}]}]}
